Our source for the growth inhibition values is PubChem BioAssay (NCI).

A short description of the assay: NCI Yeast Anticancer Drug Screen. Data for the CLN2oe strain (AID 163).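 Also: 0% = growth of vehicle-only control cultures.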 Particulars: S. cerevisiae CLN2oe strain, stronger effect = higher value. Here is the method:
Growth inhibition of yeast strains with defined genetic alterations is measured as a screen for potential anti-cancer activity. Selected strains with alterations in DNA damage repair or cell cycle control were exposed to compounds and growth inhibition was measured relative to vehicle treated controls. The strain used in this assay is CLN2oe

The structures appear in SMILES notation. About 79,000 compounds went through this panel and 15% of them were active in at least one assay; those are over-represented in the sample as a whole. A number with no mark means an inactive call. Active and inactive are the calls of the source. Rule as the data show it: active = growth inhibition above about 70%; inactive = the rest.

Regarding `NC(N)=N/N=C/c1cc(Cl)cc(Cl)c1O`, the growth inhibition (at 1.2 µM) is 15%; the growth inhibition (at 3.7 µM) is 23%; the growth inhibition (at 11.0 µM) is 21%; the growth inhibition (at 33.0 µM) is 33%; the growth inhibition (at 100.0 µM) was 93% (active).

For the molecule `Nc1cc(F)cc2c1-c1ccc(F)cc1C2`, the growth inhibition (at 1.2 µM) was -10%; the growth inhibition (at 3.7 µM) is -9%; the growth inhibition (at 11.0 µM) was -1%; the growth inhibition (at 33.0 µM) is 7%; the growth inhibition (at 100.0 µM) was 72% (active).

On to `CN=C(N)N/N=C(\C)c1ccc2oc3ccc(/C(C)=N/NC(N)=NC)cc3c2c1`, for which the growth inhibition runs as follows: (at 1.2 µM) -66%; (at 3.7 µM) -74%; (at 11.0 µM) 20%; (at 33.0 µM) 97% (active); (at 100.0 µM) 98% (active).

For the molecule `Oc1ccc(C=Nc2ccccc2O)cc1`, the growth inhibition by setting is: (at 1.2 µM) 47%; (at 3.7 µM) 58%; (at 11.0 µM) 60%; (at 33.0 µM) 56%; (at 100.0 µM) 64%.

Take `O=C(Nc1ccc2c(c1)Cc1c-2ccc([N+](=O)[O-])c1F)C(F)(F)F`: the growth inhibition (at 1.2 µM) is -2%; the growth inhibition (at 3.7 µM) was -3%; the growth inhibition (at 11.0 µM) was -4%; the growth inhibition (at 33.0 µM) was -11%; the growth inhibition (at 100.0 µM) is -4%.

For `CCCCC(=O)c1c(O)nc2sccn2c1=O`, the growth inhibition (at 1.2 µM) is 9%; the growth inhibition (at 3.7 µM) is 5%; the growth inhibition (at 11.0 µM) was 26%; the growth inhibition (at 33.0 µM) is 78% (active); the growth inhibition (at 100.0 µM) was 89% (active).

Regarding `OB(O)c1ccccc1C#Cc1ccccc1B(O)O`, the growth inhibition was -2% (at 1.2 µM); 1% (at 3.7 µM); 13% (at 11.0 µM); 38% (at 33.0 µM); 86% (active) (at 100.0 µM).

Turning to `CN(N=O)c1ccc(/C=C/c2ccnc3ccccc23)cc1`, the growth inhibition was 3% (at 1.2 µM); -4% (at 3.7 µM); 5% (at 11.0 µM); 15% (at 33.0 µM); 56% (at 100.0 µM).
